dFosB activator: activators of delta FosB homodimer, primary screen, biochemical, fluorescence polarization, TAMRA-CDK5 oligo, single point; Protein FosB (Mus musculus), P13346; purified delta FosB; percent of positive-control signal above neutral wells; activation, % at 25 µM; 0.99% of 340,000 active; AID 493131, 2011;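 active means mean activation above about 17%, with every replicate also reaching it, limit read from the data, passing the limit was not always enough; inconclusive means only one of the two conditions met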
NALP3 yeast inh: NALP3 inflammasome inhibitors in reconstituted yeast, primary screen, luminescence, uHTS; Yeast reconstituted NLRP3/ASC/caspase-1, beta-gal luminescence, 24 h; inhibition, % at 10 µM; 0.39% of 330,000 active;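 active means inhibition of 50% or more; inactive means inhibition below 50%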
PolyA inhibitor: polyadenylation inhibitors in yeast reporter cells, primary screen, luminescence, S. cerevisiae. S. cerevisiae SKY197-pL101 polyadenylation reporter, beta-gal luminescence; efflux-impaired pdr1/pdr3 knockout yeast; score 100 = 6 SD above DMSO. activity score, % at 12 µM. 0.02% of 300,000 active. AID 1875, 2009;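 active means lowest replicate activity score at least 50, where 100 means six control SD above control mean; inconclusive means lowest score under 50 but half or more replicates reach 50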;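 further: yeast exposed to compound for 9 h at 30 °C; higher score means more reporter readthrough which indicates perturbed polyadenylation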
EBNA-1 inh: EBNA-1 DNA-binding inhibitors, primary screen, biochemical, fluorescence polarization. AID 1950, 2009. 0.34% of 300,000 active. inhibition, % at 14.8 µM; in the data active means inhibition above about 28%
NALP1 yeast inh: NALP1 inflammasome inhibitors in reconstituted yeast, colorimetric, S. cerevisiae, triplicate retest; S. cerevisiae NALP1/ASC/caspase-1 growth, X-gal OD620, 72 h; inhibition, % at 10 µM; 0.61% of 280,000 active; AID 2071, 2009; in the data active means inhibition mostly above about 24%, no sharp cut-off; inactive means mostly below about 32%
ZTA counter: blocks Epstein-Barr virus ZTA, an EBNA-1 counter-screen; P03206; ZTA-DNA binding, fluorescence polarization; inhibition, % at 11 µM; 0.15% of 320,000 active; in the data active means inhibition above about 33%
Target sequence (P03206 whole entry, looked up): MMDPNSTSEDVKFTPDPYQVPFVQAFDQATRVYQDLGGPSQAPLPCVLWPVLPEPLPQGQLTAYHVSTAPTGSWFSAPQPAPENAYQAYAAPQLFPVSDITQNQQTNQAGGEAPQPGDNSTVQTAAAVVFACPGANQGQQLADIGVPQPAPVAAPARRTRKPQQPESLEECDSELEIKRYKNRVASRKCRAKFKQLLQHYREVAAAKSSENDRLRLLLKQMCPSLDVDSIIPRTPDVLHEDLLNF
EBNA-1 inh conf: EBNA-1 DNA-binding inhibitors, retest, confirmation, biochemical, fluorescence polarization, triplicate | shares compounds with EBNA-1 inh | Recombinant EBNA-1 DBD, Cy5-DNA fluorescence polarization | inhibition, % at 14.8 µM | 35% of 830 active | AID 2292, 2010;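 active means mean inhibition across replicates above a set limit taken from the earlier primary screen, cut at about 28% in these data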
ZTA DNA inh trip: EBV Zta DNA binding inhibitors, counter-screen for EBNA-1 inhibitor project, biochemical, fluorescence polarization, triplicate; shares compounds with EBNA-1 inh; Zta-ZRE DNA binding, Cy5 fluorescence polarization; inhibition, % at 11.1 µM; 830 tested, under 10 active;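 active means mean inhibition over triplicates above a set limit taken from the primary EBNA-1 screen, cut at about 37% in these data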;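 further: purified full length Zta protein with Cy5 labeled ZRE DNA probe; inhibitors lower polarization by freeing the labeled DNA probe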
Hits are given with their value; i = inactive; ? = inconclusive; nt = no result given; + = active, no number. A selection: hits, their analogues and other compounds. The true share with any hit is near 2.2%.

SMILES	dFosB activator	NALP3 yeast inh	PolyA inhibitor	EBNA-1 inh	NALP1 yeast inh	ZTA counter	EBNA-1 inh conf	ZTA DNA inh trip
O=C(N/N=C/c1cccnc1)c1ccc(NC(=O)c2cccc(Cl)c2)cc1	46	i	i	i	i	i	nt	nt
CSc1nnc(Cc2cc(=O)[nH]c(=O)[nH]2)n1-c1cc(C)ccc1C	i	i	i	i	i	i	nt	nt
CC(CCc1ccco1)NC(=O)CCc1nnc2ccc(NCc3ccc(Cl)cc3)nn12 (centres undefined)	i	i	i	i	i	i	nt	nt
Cc1ccc(NC(=S)NC(=O)c2ccc(F)cc2)cc1S(=O)(=O)Nc1ccccc1Cl	i	i	i	27.8	i	i	i	i
COC(=O)C1=C(CSc2nc3ccccc3s2)NC(=O)NC1c1ccc(F)cc1 (centres undefined)	i	i	i	42	i	i	i	i
COC(=O)c1sc(NC(=O)COc2ccc(OC)cc2)nc1C	i	i	i	30.1	nt	i	i	i
COc1ccc(C(=O)Nc2ccc(NC(=O)C3CC3)nc2)cc1	i	i	i	i	i	i	nt	nt
COC(=O)c1ccc2c(=O)[nH]c(CSc3nc(-c4ccc(F)cc4)cs3)nc2c1	i	i	i	59.6	i	i	34.1	i
CC(NC(=O)c1cccc(S(=O)(=O)N2CCN(Cc3ccccc3)CC2)c1)c1ccc(Br)cc1 (centres undefined)	i	i	i	i	i	i	nt	nt
CCOC(=O)C1=CN(Cc2cccc(F)c2)S(=O)(=O)N(CC)C1c1ccc(F)c(Cl)c1 (centres undefined)	i	nt	nt	nt	nt	nt	nt	nt
Cc1ccc(C(C)C)c(OCC(=O)NN2C(=O)c3ccccc3C2=O)c1	i	i	i	i	i	i	nt	nt
CCN(CC)CCOc1ccc2c(c1)C(=NO)c1cc(OCCN(CC)CC)ccc1-2	55.8	i	i	i	i	i	nt	nt
Cc1oc2cc3oc(=O)c(CCC(=O)N4C[C@H]5C[C@@H](C4)c4cccc(=O)n4C5)c(C)c3cc2c1C	i	i	i	i	i	i	nt	nt
Cc1ccc2nc(-c3ccc(NC(=O)C(C)N4C(=O)c5ccccc5C4=O)cc3)sc2c1 (centres undefined)	i	i	i	32.8	i	i	i	i
COc1ccc(OC)c(NC(=O)CN2C(=O)C(C)N(c3ccc(C)cc3)C2=O)c1 (centres undefined)	i	i	nt	nt	nt	i	nt	nt
OCCC1CN(Cc2cccn2-c2nccs2)CCN1C1CCCCC1 (centres undefined)	i	i	i	i	25	i	nt	nt
COCCCNC(=O)c1ccc2nc(Cc3ccc(OC)cc3)oc2c1	i	i	i	i	25.1	i	nt	nt
COc1cn(-c2ccccc2)nc1C(=O)OCC(=O)Nc1ccc(C)c(C)c1	i	i	nt	nt	nt	i	nt	nt
COc1ccccc1NC(=O)Nc1nnc(CC(=O)Nc2ccccc2)s1	nt	i	i	i	i	i	nt	nt
COc1ccccc1C(=O)C1CCCN(C(=O)c2ccc(C(C)=O)s2)C1 (centres undefined)	i	i	i	i	i	i	nt	nt
Cc1cc(C(=O)N/N=C/c2cc(N=Nc3ccccc3)ccc2O)n[nH]1	i	nt	i	75	i	i	i	38
COc1ccc(S(=O)(=O)N2CCCCC2)cc1NC(=O)c1cccs1	i	i	i	35.5	i	i	31.8	i
CC(/C=C1\SC(=S)N(c2ccc(C(=O)O)cc2)C1=O)=C\c1ccccc1	i	i	i	36	nt	i	i	i
NC(=O)C[N+]1(CC#CC(O)(c2ccccc2)c2ccccc2)CCCC1	i	i	i	128	i	i	i	i
COc1ccccc1C(=O)NCCC(=O)NCC(c1ccco1)N1CCCC1 (centres undefined)	i	i	nt	nt	nt	i	nt	nt
CCOC(=O)C1(CCOc2ccccc2)CCN(Cc2cccc3nonc23)CC1	i	i	i	i	i	i	nt	nt
CCN(CCN(C)C)C(=O)c1ccc2c(c1NCCO)C(=O)c1ccccc1C2=O	19.9	i	i	i	i	i	nt	nt
